Source: PubChem BioAssay (NCI)
Where “and” joins values, the source holds several entries; their conditions need not be identical. Equal values may be shown once. This is part of a sample that, as a whole, favours compounds with a hit. Of some 83,000 tested, about 20% had one in any assay.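 Cell lines were cultured in 96-well plates, exposed to a single compound concentration, and assessed for percent growth 48 hours later.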

Assays:
Experiment in all cases: NCI-60 one-dose screen, 48 h (100 = growth as untreated, 0 = no growth, -100 = all killed)
Details in all cases: 10 µM unless noted; active = growth percent below 10; inactive = the rest
[1] = tested on: DU-145 prostate
[2] = tested on: K-562 leukemia
[3] = tested on: MALME-3M melanoma
[4] = tested on: MDA-MB-231 breast
[5] = tested on: RXF 393 renal
[6] = tested on: SF-268 CNS
[7] = tested on: SF-295 CNS
[8] = tested on: SF-539 CNS
[9] = tested on: UACC-257 melanoma
[10] = tested on: M14 melanoma
[11] = tested on: HCT-15 colon
[12] = tested on: HT29 colon
[13] = tested on: SNB-75 CNS
[14] = tested on: SNB-19 CNS
[15] = tested on: U251 CNS
[16] = tested on: PC-3 prostate
[17] = tested on: SK-MEL-5 melanoma
[18] = tested on: UACC-62 melanoma
[19] = tested on: LOX IMVI melanoma
[20] = tested on: SK-MEL-28 melanoma

Measured: growth

COc1ccc(N/C=C/C2=[N+](C)c3ccccc3C2(C)C)c(OC)c1
inactive: [1] 102% | [2] 103% | [3] 85.5% | [4] 85.2% | [5] 97.4% | [6] 95.6% | [7] 86.2% | [8] 102% | [9] 99.5% | [10] 86.4% | [11] 99.3% | [12] 87.4% | [13] 89.5% | [14] 102% | [15] 91.2% | [16] 87.6% | [17] 90.9% | [18] 92.9% | [19] 96% | [20] 113%

CCCCOc1ccc(Nc2cc(Cl)ccc2C(=O)O)cn1
inactive: [1] 120% and 121% | [2] 107% and 108% | [3] 140% and 121% | [4] 113% and 111% | [5] 130% and 104% | [6] 111% and 107% | [7] 108% and 109% | [8] 99.1% and 97.7% | [9] 111% and 98.2% | [10] 101% and 107% | [11] 104% and 89.1% | [12] 115% | [13] 98.7% and 115% | [14] 96.6% and 106% | [16] 93.6% | [17] 99.4% and 102% | [18] 97.9% and 98.1% | [19] 107% and 90.5% | [20] 122% and 113%

O=C1OC(C(O)C(O)CO)C(O)=C1O (configuration not stated)
inactive: [1] 115% | [2] 99% and 90.4% | [3] 94.2% | [4] 116% and 101% | [5] 116% | [6] 109% and 105% | [7] 136% and 101% | [8] 96.8% | [9] 98.7% and 88.2% | [10] 96.9% and 100% | [11] 99.8% and 100% | [12] 102% and 96.4% | [13] 100% and 90.4% | [14] 100% and 98.4% | [15] 104% and 92.5% | [16] 93.2% and 85.3% | [17] 97.2% and 106% | [18] 103% and 99.8% | [19] 104% and 99.2% | [20] 118% and 107%

NC1CCC(C(=O)O)CC1 (configuration not stated)
inactive: [1] 108% and 115% | [2] 107% and 109% | [3] 115% and 106% | [4] 97.3% and 113% | [5] 112% and 106% | [6] 105% | [7] 106% and 110% | [8] 98.9% and 102% | [9] 107% and 113% | [10] 96.5% and 99.3% | [11] 106% and 98.9% | [12] 101% and 102% | [13] 85.8% and 82% | [14] 105% and 110% | [16] 93.3% and 86.9% | [17] 102% and 103% | [18] 97.7% and 101% | [19] 107% and 96.2% | [20] 103% and 107%

CCCCNc1ccc(Nc2ccccc2)cc1
inactive: [1] 84% | [2] 48.9% | [3] 54.8% | [4] 64.4% | [5] 83.9% | [6] 110% | [7] 56.3% | [8] 83.8% | [9] 62.7% | [10] 87.5% | [11] 94.6% | [12] 51.5% | [13] 84.2% | [14] 76.4% | [16] 50.8% | [17] 67.3% | [18] 60.6% | [19] 64.9% | [20] 94.9%

O=C1OC(c2ccccc2)=N/C1=C\c1ccccc1
inactive: [1] 113% | [2] 104% | [3] 86.4% | [4] 111% | [5] 106% | [6] 103% | [7] 99% | [8] 99.5% | [9] 96.5% | [10] 100% | [11] 105% | [12] 113% | [13] 83% | [14] 98.9% | [15] 91% | [16] 95.9% | [17] 97.7% | [18] 101% | [19] 98.1% | [20] 108%
